Laboratory results from PubChem BioAssay AID1634 (National Center for Advancing Translational Sciences (NCATS), 2009).
In all, about 260,000 compounds went through this assay and about 150 (0.058%) were called active. The list comes from a sample in which actives are over-represented; it also holds similar structures and randomly drawn compounds. Unmarked numbers belong to inactive results. Calls come from the whole dose curve; as a rule, active = well fitted inhibition curve with a large enough effect; inconclusive = small, poorly fitted or top-dose-only effect; inactive = no such curve, though single readings can be large or run the other way.

These molecules were tested against Pyruvate kinase PKM (Homo sapiens) (UniProt P14618) (assay: qHTS Assay for Inhibitors of Human Muscle isoform 2 Pyruvate Kinase). Conditions: purified PKM2, ATP generation, Kinase-Glo luminescence; series mostly up to 57.5 µM; activity change, negative = inhibition: at the top concentration.
Sequence of Pyruvate kinase PKM (Homo sapiens) (P14618 whole entry, looked up, canonical isoform): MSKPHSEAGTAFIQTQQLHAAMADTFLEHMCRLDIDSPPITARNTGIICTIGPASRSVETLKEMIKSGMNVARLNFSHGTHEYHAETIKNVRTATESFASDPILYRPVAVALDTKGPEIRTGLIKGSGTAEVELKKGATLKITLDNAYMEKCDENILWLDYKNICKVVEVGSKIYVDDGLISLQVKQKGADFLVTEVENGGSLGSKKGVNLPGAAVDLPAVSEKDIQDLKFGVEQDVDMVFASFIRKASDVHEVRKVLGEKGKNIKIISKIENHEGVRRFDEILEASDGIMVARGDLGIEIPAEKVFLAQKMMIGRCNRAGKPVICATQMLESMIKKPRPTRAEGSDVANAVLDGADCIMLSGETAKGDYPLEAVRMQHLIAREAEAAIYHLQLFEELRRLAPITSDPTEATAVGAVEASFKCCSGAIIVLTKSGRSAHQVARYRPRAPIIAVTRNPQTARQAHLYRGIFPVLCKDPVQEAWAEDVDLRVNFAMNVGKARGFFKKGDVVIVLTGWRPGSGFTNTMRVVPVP
Procedure: NIH Chemical Genomics Center [NCGC] Matthew G. Vander Heiden, M.D., Ph.D. [Harvard Medical School, 77 Avenue Louis Pasteur, Boston, MA 02115] […] ATP generation was detected in a coupled reaction by luciferase-mediated luminescence, an ATP-dependent process. […] The enzyme was assayed at an intermediate level of activity to screen for both inhibitors and activators.
NCGC Assay Protocol Summary: Three uL of substrate mix (at r.t.) in assay buffer (50 mM Imidazole pH7.2, 50 mM KCl, 7 mM MgCl2, 0.01% Tween 20, 0.05% BSA) was dispensed into white solid bottom 1,536 well microtiter plates so that the final concentrations of substrates in the assay were 0.1 mM ADP and 0.5 mM PEP. 23 nL of compound were delivered by a pin tool and 1 uL of enzyme mix in assay buffer (4 degree Celsius) was added. Plates were incubated at room temperature for 1 hour. Two uL of detection mix (Kinase-Glo, Promega; at 4 degree Celsius protected from light) was added and luminescence read by a ViewLux (Perkin Elmer) at 5 second exposure/plate. Data were normalized to the uninhibited and AC100 inhibition (no enzyme). To monitor activation, the first column contained a titration of the activator, NCGC00031955-01 (16-point 1:2 dilutions in duplicate starting at 57 uM) and the first 16 rows of column 4 contained 57 uM of NCGC00031955-01.
Note: nearly all actives have a fitted effect of over 60% in size.
Potency is the fitted concentration of half-maximal effect.

Compared with `Cc1nnc(SCC2=C(C(=O)O)N3C(=O)C(NC(=O)Cn4nc(C)c(Cl)c4C)C3SC2)s1` (stereo not given), `COc1ccc(-n2c(SCC(=O)NCc3cccs3)nnc2-c2ccoc2C)cc1` is lower in “activity change, negative = inhibition” value: 36.9% for the first, -1% for the second.

First: Oc1ccccc1N1CCN(c2ncnc3sc(-c4ccccc4)cc23)CC1
Second: CN1CCN(c2ccc(S(=O)(=O)Nc3ccccc3)cc2[N+](=O)[O-])CC1
The “activity change, negative = inhibition” value of the first is higher: 42.3% for the first, 30.1% for the second.

First: C=CCn1c(SCc2csc(C)n2)nc2scc(-c3ccc(C)o3)c2c1=O
Second: Cc1cccc(CSc2nc3c(c(=O)n2C)SCC3)c1
The “activity change, negative = inhibition” value of the first is higher: 84% for the first, 61.3% for the second.

First: CCn1cc(C(=O)NCc2ccc3c(c2)OCO3)c2cc(OC)c(OC)cc2c1=O
Second: COc1c(O)ccc2c1CN1CCc3cc4c(cc3C1C2)OCO4 (stereo not given)
The “activity change, negative = inhibition” value of the first is higher: 47.2% for the first, 40.9% for the second.

Going from `Nc1nc(SCC(=O)N2CCN(S(=O)(=O)c3ccc(Cl)cc3)CC2)n[nH]1` to `Cn1ncc(N2CCN(S(=O)(=O)c3ccc(Br)cc3)CC2)c(Cl)c1=O`, the “activity change, negative = inhibition” value rises from 47.6% to 58.5%.

First: C=CC(=O)c1ccc2ccccc2c1
Second: N#CCC(=O)N/N=C/c1cn(Cc2ccc3ccccc3c2)c2ccccc12
The “activity change, negative = inhibition” value of the first is higher: 65.1% for the first, 48.6% for the second.

First: CC(C)Oc1ccc(CCC(=O)NNC(=S)NCc2ccccc2)cc1
Second: CNC(=O)COc1ccc(S(=O)(=O)Nc2ccccc2)cc1
The “activity change, negative = inhibition” value of the first is lower: 8.22% for the first, 85.6% for the second.

First: N#Cc1nc(COc2ccc(Cl)cc2)oc1N1CCCC1
Second: O=C(NCc1cccs1)C1CCN(S(=O)(=O)c2ccc(Cl)cc2)CC1
The “activity change, negative = inhibition” value of the first is lower: 42.1% for the first, 64.3% for the second.

Compared with `CS(=O)(=O)Nc1cccc(C2=NN(S(=O)(=O)c3ccccc3)C(c3cccs3)C2)c1` (stereo not given), `CCS(=O)(=O)Nc1ccc(C2=NN(C(C)=O)C(c3cccs3)C2)cc1` (stereo not given) is higher in “activity change, negative = inhibition” value: 40.6% for the first, 97.2% for the second.

Compared with `O=C(CCSCCc1ccccn1)Nc1nccs1`, `COc1ccccc1C(=O)NCc1nnc(SC(C)C(=O)Nc2nccs2)n1C` (stereo not given) is higher in “activity change, negative = inhibition” value: 30.4% for the first, 34.9% for the second.

Compared with `CCOc1cc(/C=N/O)ccc1OCc1ccccc1F`, `COc1ccc(C(=O)CCc2ccccc2O)c(OC)c1` is lower in “activity change, negative = inhibition” value: 42.2% for the first, 30.3% for the second.

First: C(=N\N1CCN(c2ccccn2)CC1)/C1=C(N2CCOCC2)C(=C/c2ccccc2)/CC1
Second: COc1ccc(SC[C@H](Cc2ccccc2)N2CCN(CCc3ccccc3)CCC2=O)cc1
The “activity change, negative = inhibition” value of the first is higher: 112% for the first, 33% for the second.

Going from `COc1cccc(C(=O)NNS(=O)(=O)c2ccc(F)cc2)c1` to `Cn1c(=O)n(C)c2cc(NS(=O)(=O)c3ccc(F)cc3)ccc21`, the “activity change, negative = inhibition” value rises from 18% to 39%.

Compared with `Cc1ccc(C(=O)Cn2cc([N+](=O)[O-])nc2C)cc1`, `O=C(CSc1nnc(-c2ccc([N+](=O)[O-])cc2)o1)Nc1ccccn1` is higher in “activity change, negative = inhibition” value: 38.1% for the first, 38.2% for the second.

Going from `Cc1ccc(CNC(=O)C2CC(c3ccccc3[N+](=O)[O-])=NO2)o1` (stereo not given) to `O=C(COc1ccccc1[N+](=O)[O-])N/N=C/c1ccc[nH]1`, the “activity change, negative = inhibition” value falls from 53.9% to 40.2%.

Going from `O=c1cc(CO)oc(C(Nc2cccc(C(F)(F)F)c2)c2ccccn2)c1O` (stereo not given) to `CCCc1nc2ccccc2c(=O)n1/N=C/c1ccc(O)c(O)c1`, the “activity change, negative = inhibition” value falls from 61% to 36.2%.

Going from `Cc1ccc(-c2nn(-c3ccccc3)cc2CN(Cc2ccccc2)C(=O)CCC(=O)O)o1` to `CN(C)S(=O)(=O)c1cccc(-c2nn(-c3ccccc3)cc2/C=C2\SC(=S)N(CC(=O)O)C2=O)c1`, the “activity change, negative = inhibition” value falls from 53.1% to 52.5%.

Compared with `Cc1cc(C)c2nc(-c3ccco3)cc(C(=O)O)c2c1`, `Cc1ccc(-n2nc(-c3ccco3)cc2C(=O)NCc2cccnc2)cc1` is lower in “activity change, negative = inhibition” value: 55% for the first, 49.8% for the second.

Going from `CC(C)(C)C1C/C(=C/c2ccco2)C(=O)/C(=C/c2ccco2)C1` (stereo not given) to `COc1ccc2[nH]c3c(=O)n(Cc4ccco4)cnc3c2c1`, the “activity change, negative = inhibition” value rises from 31.3% to 47.6%.

First: Cc1ccc(NS(=O)(=O)c2ccc3c(c2)oc(=O)n3C)c(C)c1
Second: Cc1ccc(NS(=O)(=O)c2cc3c(cc2C)NC(=O)CO3)cc1
The “activity change, negative = inhibition” value of the first is lower: 33.2% for the first, 80.8% for the second.

Compared with `COc1ccc2c(c1)C=CC1(O2)N(CCO)c2ccccc2C1(C)C` (stereo not given), `CC(=O)Nc1cccc(OCC(=O)/C=C2\N(C)c3ccccc3C2(C)C)c1` is lower in “activity change, negative = inhibition” value: 31.4% for the first, 30.3% for the second.

Compared with `O=C(Cc1cccs1)Nc1nnc(C2CC2)s1`, `Nc1nnc(SCC(=O)NC2CCCc3ccccc32)s1` (stereo not given) is lower in “activity change, negative = inhibition” value: 54.7% for the first, 32.8% for the second.

Going from `Cc1nc2nc(COc3ccccc3)[nH]n2c(=O)c1Cc1ccccc1` to `Oc1ccc2nc(Cc3ccccc3)[nH]c2c1`, the “activity change, negative = inhibition” value rises from 24.6% to 36.4%.

Going from `COc1ccc(-c2ccc(CCC(=O)O)n2NC(=O)c2ccc(C(C)(C)C)cc2)cc1` to `CC(C)(C)c1ccc(C(=O)NCCn2c(N)c(C#N)c3nc4ccccc4nc32)cc1`, the “activity change, negative = inhibition” value falls from 52.2% to 33.8%.

Going from `Oc1ccccc1CNc1ncc(Br)cc1Br` to `O=C(CCC(=O)n1ncc2ccccc21)NCc1ccccc1Cl`, the “activity change, negative = inhibition” value falls from 80% to -5.26%.

First: N/C(=N\S(=O)(=O)c1cc(C(F)(F)F)cc(C(F)(F)F)c1)c1cccs1
Second: O=c1ccc2cc(S(=O)(=O)Nc3ccccc3F)ccc2o1
The “activity change, negative = inhibition” value of the first is higher: 58.3% for the first, 33.2% for the second.

First: Cc1ccc2nc(C)cc(N/N=C/c3ccc(F)cc3)c2c1
Second: COc1cc(/C=N\Nc2nc(-c3cccs3)c(NC(C)=O)s2)ccc1O
The “activity change, negative = inhibition” value of the first is higher: 80.3% for the first, 67.4% for the second.

Going from `COc1ccccc1-n1cnc2cc(NS(=O)(=O)c3ccccc3)ccc21` to `CCOc1ccc(S(=O)(=O)Nc2nc3cc(OC)ccc3s2)cc1`, the “activity change, negative = inhibition” value falls from 48.5% to 34%.

Going from `Fc1ccccc1CNC(=S)Nc1ccc(Cl)cc1` to `O=S(=O)(c1ccc(Br)cc1)n1ccc2ccccc21`, the “activity change, negative = inhibition” value falls from 38.9% to 31.3%.

Going from `Cn1c(-c2ccc(F)cc2)cnc1SCC(=O)NCc1ccco1` to `Cc1ccc(NN=Nc2nc3c([nH]2)c(=O)n(C)c(=O)n3C)cc1`, the “activity change, negative = inhibition” value falls from 58.6% to 44.6%.

First: O=c1cc(Cn2nnc(-c3ccc(Cl)cc3)n2)nc2sccn12
Second: Brc1c(CSc2nncc3ccccc23)nc2ccccn12
The “activity change, negative = inhibition” value of the first is higher: 160% for the first, 60.8% for the second.

First: NC(=S)c1ccc(C(N)=S)o1
Second: C/C=C\C=C\C(=O)N1CC2(CC(c3cccc(NC(=O)/C(C)=C\C)c3)=NO2)C[C@H]1C(N)=O (stereo not given in full)
The “activity change, negative = inhibition” value of the first is lower: 86.5% for the first, 94.1% for the second.

Compared with `O=C(/C=C/c1ccc(Cl)cc1Cl)c1cccnc1`, `O=C(N/N=C/c1ccc(O)c(O)c1)C1c2ccccc2Oc2ccccc21` is higher in “activity change, negative = inhibition” value: 30.2% for the first, 59.5% for the second.

First: Cc1cccc(C)c1NC1=NC(=S)N(c2ccc(N(C)C)cc2)C1(C)C
Second: CC1=C/C(=N\OS(=O)(=O)c2ccccc2)C=CC1=O
The “activity change, negative = inhibition” value of the first is lower: -8.9% for the first, 9.56% for the second.

`Cc1coc2c(O)cc3c(c12)OC1(N2CCCCC2)C(=O)NCCCC31` (stereo not given) was tested, and the “activity change, negative = inhibition” value was 59.5%.

For `O=c1[nH]c2ccccc2n2c(-c3ccccc3)nnc12`, the Potency was 25.1 µM (active).
